# Cav32 inh – Cav3.2 calcium influx blockers – cell-based, Fluo-4 calcium fluorescence, FDSS, MLSMR library, primary screen; 100,000 compounds, 4% hits; Voltage-dependent T-type calcium channel subunit alpha-1H (Homo sapiens), O95180; B-score at 10 µM; Cav3.2-expressing cells; hits give low values; AID 449739, 2010;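 active = single-dose well whose peak fluorescence ratio is a statistical outlier from its plate by either plate-standardised score or position-corrected B-score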
# CYP2C19 act – human CYP2C19 activators, primary screen, biochemical, luminescence | 96,000 tested, under 10 active | Cytochrome P450 2C19 (Homo sapiens), P33261 | AID 1025, 2008 | activation factor at 5 µM | recombinant CYP2C19, luciferin-H EGE luminescence; hits give high values; 0 = fully inhibited enzyme, 1 = untreated enzyme;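 active = activation factor of at least 2 at 5 µM in the primary screen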;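 also: 0 = wells with 2.5 mM tranylcypromine and 1 = vehicle-only wells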
# Target sequence (P33261 whole entry, looked up): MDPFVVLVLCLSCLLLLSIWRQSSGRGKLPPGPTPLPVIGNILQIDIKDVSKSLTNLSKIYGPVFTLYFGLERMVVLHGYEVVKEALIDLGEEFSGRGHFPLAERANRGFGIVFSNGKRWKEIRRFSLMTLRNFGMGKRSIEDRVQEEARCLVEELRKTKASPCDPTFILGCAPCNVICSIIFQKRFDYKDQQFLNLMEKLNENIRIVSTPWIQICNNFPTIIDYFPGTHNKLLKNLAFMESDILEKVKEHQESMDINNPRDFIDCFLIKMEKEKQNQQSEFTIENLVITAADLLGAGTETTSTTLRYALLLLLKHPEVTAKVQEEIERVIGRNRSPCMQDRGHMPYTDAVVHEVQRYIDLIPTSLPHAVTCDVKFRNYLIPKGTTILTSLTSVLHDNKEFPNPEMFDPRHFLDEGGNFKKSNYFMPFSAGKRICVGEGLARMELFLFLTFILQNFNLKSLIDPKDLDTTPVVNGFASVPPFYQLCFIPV
# CYP2C9 activ – human CYP2C9 activators, primary screen, biochemical, luminescence. AID 1024, 2008. recombinant CYP2C9, luciferin-H conversion; hits give high values; factor 1 = untreated enzyme, 0 = blocked. 96,000 compounds, 1.4% hits. activation factor at 5 µM;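 active = activation factor of 2 or more for CYP2C9 at a 5 µM dose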;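 also: 0 = sulfaphenazole-blocked wells and 1 = vehicle-only wells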
# CYP2C9 inh – blockers of cytochrome P450 2C9 activity – biochemical, luminescence, ADME assay, primary screen | inhibition, % at 5 µM | 96,000 compounds, 20% hits | CYP2C9 Supersomes, luciferin-H conversion | P11712;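 active = blocking of liver enzyme CYP2C9 beyond about 50% at 5 µM, limit read from the data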
# CYP2C19 inh – blockers of cytochrome P450 2C19 activity – biochemical, luminescence, ADME assay, primary screen | 96,000 compounds, 21% hits | CYP2C19 Supersomes, luciferin-H EGE luminescence, 30 min | AID 778, 2007 | inhibition, % at 5 µM;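 active = CYP2C19 inhibition above a set limit at 5 µM in the primary screen, cut at about 50% in these data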;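 also: plate controls were negative control wells for no effect and 2.5 mM tranylcypromine positive control for full effect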
# Numbers without * were called inactive; nt = no result given. Rows were chosen to be rich in hits. Some 27% of all compounds tested hit in one or more screens of this group.
SMILES,Cav32 inh,CYP2C19 act,CYP2C9 activ,CYP2C9 inh,CYP2C19 inh
CCCOC(=O)c1ccc(NC(=O)c2cc(OC)c(OC)c(OC)c2Br)cc1,nt,0.3,0.3,65*,74*
COc1ccc(C(NC(=O)CC(C)C)NC(=O)CC(C)C)cc1OC,-0.66,1.1,1,4,-7
COc1ccc(C2Nc3ccccc3C(=O)N2c2ccccc2)cc1COc1ccccn1 (configuration not stated),0.18,0.7,0.4,59*,30
COc1ccccc1NC(=O)c1sc2ncn(Cc3ccccc3C)c(=O)c2c1C,-0.02,0.7,1.5,-50,34
Cc1ccc(-c2nn(-c3cc(Cl)ccc3[N+](=O)[O-])c(=O)c3ccccc23)cc1,-1,0.5,0.7,31,51*
COc1ccc(C2N=C(c3ccccc3)C(C)(C)N2O)cc1 (configuration not stated),0.76,0.2,0.9,12,83*
COc1ccc2c(c1OC)C(=O)OC2CC(=O)c1ccc2c(c1)OCO2 (configuration not stated),0.22,0.4,0.6,42,56*
CN(C)S(=O)(=O)Nc1ccc(Br)cc1F,-0.7,0.7,0.8,15,30
COc1ccc(NC(=O)/C(Cl)=C(/Cl)S(=O)Cc2ccccc2)cn1 (configuration not stated),0.77,0.5,0.1,92*,51*
Cc1ccc(-c2noc(CN3C(C)CCCC3C)n2)cc1 (configuration not stated),-0.44,0.5,0.6,36,51*
CCc1ccc2c(CN3CCN(S(=O)(=O)c4ccc5c(c4)OCCO5)CC3)cc(=O)oc2c1,-1.8,0.5,0.5,53*,46
C=CCNC(=O)C1CCN(c2c([N+](=O)[O-])cc(C(F)(F)F)cc2[N+](=O)[O-])CC1,nt,0.9,0.8,22,14
CC[C@@H](C)[C@H](NC(=O)OC(C)(C)C)c1nnc(S(=O)(=O)Cc2cc(C)ccc2C)o1,-0.67,0.8,0.6,41,21
COC(=O)c1ccc(Nc2cc(C)nc(-c3ccccc3O)n2)cc1,0.15,0.8,0.4,59*,21
CCOC(=O)N1CCC(Nc2c(NCCCOC)c(=O)c2=O)CC1,0.57,1,1.1,-8,0
C=CCn1c(C)c(C(C)=O)c(N2CCN(c3ccccc3)CC2)nc1=S,-1.6,0.9,0.9,12,9
COc1ccc2nc(SCC(=O)/C(C#N)=C(\C)N)[nH]c2c1,0.3,0.7,0.8,15,33
CC(=O)/C(=N/Nc1ccccc1C)N1CCOCC1,0.73,0.8,1,-3,17
O=C(C1CCC1)N1CCc2cc(S(=O)(=O)NC3CCCC3)ccc21,0.0042,0.3,0.2,83*,72*
CCCNS(=O)(=O)c1ccc(Oc2ncc(C(F)(F)F)cc2Cl)cc1,-3.6,0.1,0.3,67*,87*
CC1=CCC(C(C)(C)NC(=O)c2ccccc2)C/C1=N\O (configuration not stated),-0.048,nt,nt,nt,nt
CC(=O)Nc1ccc(C(=O)CSc2nnc(Cn3nnc4ccccc43)n2C)cc1,0.01,0.7,0.7,33,26
CCCCOCCCNc1ncnc2c1[nH]c1ccccc12,-4.7*,0.5,0.3,66*,52*
CC(=O)Nc1ccc(NC(=O)c2ccco2)cc1,0.094,1,1.1,-8,0
Cc1cc(OCC(=O)N2CCc3ccccc3C2)c2c(-c3ccccc3)cc(=O)oc2c1,-3.1,0.1,0,97*,86*
SMILES,Cav32 inh,CYP2C19 act,CYP2C9 activ,CYP2C9 inh,CYP2C19 inh
CCOC(=O)c1cccc(NC(=O)Cn2c(CC(=O)NC)nc3ccccc32)c1,0.037,0.8,0.3,71*,25
COc1ccc(-n2c(C)nnc2SCC(=O)N2C(C)CCCC2C)cc1 (configuration not stated),-1.1,1,0.9,6,-1
COc1ccc(/C=N/n2cncn2)cc1CSc1ccccn1,-0.43,0.2,0.6,35,83*
CC(C)n1c(SCC(=O)Nc2nc3c(s2)CCCC3)nc2c1c(=O)n(C)c(=O)n2C,-2.2,nt,nt,nt,nt
CC1CCN(C(=O)c2ccc3c(c2NCCO)C(=O)c2ccccc2C3=O)CC1,2,0.2,0.8,24,81*
CCCCCCN1N=C(C)C(C(=O)c2ccc(Cl)cc2)C1=O (configuration not stated),-2.9,1,0.4,60*,1
COCCCNC(=O)C(=O)NCCCOC(C)C,0.7,0.6,1,-4,41
CC(NC(=O)C1CC2CCCC(C1)C2=O)c1ccccc1 (configuration not stated),nt,0.9,1.1,-9,10
O=C(CSc1nc(C2CCCCC2)n(-c2ccccc2)n1)NCCN1C(=O)CSC1=O,-0.63,0,0,98*,95*
COc1ccc(N2CCN(C(=O)c3cc4c(-c5cccc(OC)c5)nn(C)c4s3)CC2)cc1,-0.58,0.8,0.5,51*,23
COc1ccc(NS(=O)(=O)c2ccc(S(=O)(=O)N3CCCC3)cc2)cc1,-2.1,0.7,0.3,69*,31
Cc1ccc(NC(=O)COS(=O)c2ccc(C)cc2)cc1 (configuration not stated),0.51,0.7,0.6,44,32
O=C(CSc1nc2ccccc2o1)NCc1n[nH]c(=O)c2ccccc12,nt,1.1,1.5,-50,-13
Cc1ccc(N2CC(C(=O)Nc3ccccc3C(=O)NC3CCCCC3)CC2=O)cc1C (configuration not stated),-1.4,nt,nt,nt,nt
Cc1csc(=NC(=O)c2ccccc2)n1C,0.11,nt,nt,nt,nt
CC(C)Cn1c(CN(C)Cc2ccccc2)nc2c1c(=O)n(C)c(=O)n2C,0.51,0.9,0.2,81*,12
Cc1c(C(=O)O)sc(=S)n1-c1ccccc1,0.11,0.9,1,3,8
CCOC(=O)c1oc2ccccc2c1NC(=O)c1cc(OC)cc(OC)c1,-2.1,0.9,0.9,13,8
COc1ccc(OC)c(NC(=O)C2COc3ccccc3O2)c1 (configuration not stated),-2.4,0.3,0.8,16,67*
Cc1cc([N+](=O)[O-])cnc1NC(C)c1ccccc1 (configuration not stated),-3.6,0.4,0.5,50,65*
CC(=O)c1cc2c(cc1NC(=O)C1CC=CCC1C(=O)O)OCO2 (configuration not stated),0.76,1,0.3,74*,-1
CCOC(=O)C1=C(N)Oc2c(oc(CO)cc2=O)C1c1ccc(F)cc1 (configuration not stated),0.51,nt,nt,nt,nt
CC(=O)Nc1ccc(S(=O)(=O)Nc2cccc(N(C)S(C)(=O)=O)c2)cc1,nt,1,1.1,-11,-4
COc1ccc2c(C)nc(Nc3nc(C)cc(C)n3)nc2c1,0.13,1,0.9,6,1
CCCCCCc1nc2ccccc2c(=O)n1N,nt,0.7,0.8,21,35
O=C(NCCC1=CCCCC1)C(c1ccccc1)c1ccccc1,-0.64,0.9,0.8,24,11
CCCCc1c(O)nc(SCC(=O)NC(C)(C)C)n(-c2ccccc2C)c1=O,-0.015,0.8,1.3,-28,24
O=C(CSCc1ccccc1)N1CCN(c2cccc(C(F)(F)F)c2)CC1,-4,0.1,0.1,93*,86*
CC(=O)c1cc(-c2ccccc2)n(CC(=O)N2CCC(N3CCCCC3)CC2)c1C,-1.5,0.9,0.9,11,10

# Assay outcomes deposited in PubChem by several laboratories.
